The sample as a whole holds a higher share of hits than the screen did.
KDM5B inhibitor: blocks human KDM5B histone demethylase activity | Q9UGL1 | KDM5B demethylase, FDH-coupled NADH fluorescence (FDH is formaldehyde dehydrogenase) | Potency, µM (series often up to 57.7 µM), usual class: inhibitors | 220,000 compounds, 2.6% hits | AID 1347165; active means well fitted inhibition curve with a large enough effect; further: nearly all actives have a fitted effect of over 70% in size
Target sequence (Q9UGL1 whole entry, looked up): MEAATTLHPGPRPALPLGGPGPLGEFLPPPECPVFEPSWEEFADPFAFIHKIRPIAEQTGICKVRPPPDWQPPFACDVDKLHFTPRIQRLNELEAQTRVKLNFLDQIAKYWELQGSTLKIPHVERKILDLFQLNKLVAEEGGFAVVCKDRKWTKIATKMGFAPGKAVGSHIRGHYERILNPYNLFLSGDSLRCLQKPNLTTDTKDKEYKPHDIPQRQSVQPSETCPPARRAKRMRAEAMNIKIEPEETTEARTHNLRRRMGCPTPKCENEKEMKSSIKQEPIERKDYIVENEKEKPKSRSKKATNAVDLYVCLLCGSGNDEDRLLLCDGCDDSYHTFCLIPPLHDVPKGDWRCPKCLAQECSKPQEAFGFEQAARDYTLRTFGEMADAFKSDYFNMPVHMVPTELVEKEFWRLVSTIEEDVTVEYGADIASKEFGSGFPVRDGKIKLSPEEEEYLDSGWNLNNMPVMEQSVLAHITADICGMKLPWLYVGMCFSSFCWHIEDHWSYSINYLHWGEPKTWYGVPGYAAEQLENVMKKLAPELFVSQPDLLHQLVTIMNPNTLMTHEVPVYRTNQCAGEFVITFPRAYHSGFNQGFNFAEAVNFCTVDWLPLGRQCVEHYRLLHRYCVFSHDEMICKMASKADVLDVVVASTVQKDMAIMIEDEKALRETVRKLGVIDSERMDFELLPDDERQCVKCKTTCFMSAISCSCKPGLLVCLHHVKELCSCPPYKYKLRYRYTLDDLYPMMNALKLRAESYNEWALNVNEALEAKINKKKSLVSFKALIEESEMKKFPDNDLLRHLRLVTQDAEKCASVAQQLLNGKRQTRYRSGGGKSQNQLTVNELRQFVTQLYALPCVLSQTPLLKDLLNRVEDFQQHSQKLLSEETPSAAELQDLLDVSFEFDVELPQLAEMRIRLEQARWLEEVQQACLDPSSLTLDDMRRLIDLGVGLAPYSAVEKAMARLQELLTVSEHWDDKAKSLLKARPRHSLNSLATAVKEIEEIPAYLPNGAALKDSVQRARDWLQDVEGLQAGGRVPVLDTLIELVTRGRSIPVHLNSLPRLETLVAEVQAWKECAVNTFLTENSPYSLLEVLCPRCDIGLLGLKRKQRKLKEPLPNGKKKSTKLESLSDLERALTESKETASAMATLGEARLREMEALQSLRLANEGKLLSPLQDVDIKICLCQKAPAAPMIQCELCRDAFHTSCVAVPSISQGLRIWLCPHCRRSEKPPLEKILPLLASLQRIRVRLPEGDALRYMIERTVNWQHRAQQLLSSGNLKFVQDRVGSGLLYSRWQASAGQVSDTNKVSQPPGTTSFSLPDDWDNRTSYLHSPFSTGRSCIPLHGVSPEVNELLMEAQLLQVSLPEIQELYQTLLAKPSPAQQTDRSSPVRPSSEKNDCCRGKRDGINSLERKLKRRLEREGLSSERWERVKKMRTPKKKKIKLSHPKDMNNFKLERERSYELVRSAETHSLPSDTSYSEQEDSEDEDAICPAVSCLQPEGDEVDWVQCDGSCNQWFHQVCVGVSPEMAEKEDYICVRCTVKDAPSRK
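Measured: NADH fluorescence change, 30 min, RT. System: KDM5BΔAP 200 nM final, H3K4me3 peptide, α-KG, Fe(II), ascorbate, NAD⁺ plus FDH, pH 7.5 HEPES. Compounds: titrated, 10 min pre-incubation with enzyme.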
Numbers stand for hits; 0 = inactive.

SMILES | KDM5B inhibitor
CSc1ccc(NC(=O)c2cc3c(s2)CN(C2CC2)C3)cc1 | 22µM
Cn1ncc2c(C(=O)N3CCC(C#N)CC3)cc(-c3cc(Cl)cc(Cl)c3)nc21 | 0
O=C(Nc1ccccc1)N[C@H]1C[C@H]2C(=O)NC[C@@H](CCC(=O)N3CCN(c4ccccc4)CC3)N2C1 | 0
Cc1nnc(-c2cc(-c3ccccc3Oc3ccccc3)ccn2)n1CCN1CCOCC1 | 0
CC1(CI)CSc2sc3ccccc3[n+]21 (configuration not stated) | 0
CCC(C)NC(=O)CCNC(=O)c1ccc2nc(C)c(C)nc2c1 (configuration not stated) | 0
COc1cc(F)ccc1-c1ccnc2nc(C3CCC3)nn12 | 28µM
CC(C)NC(=O)C1CCCN(c2nc3ncccc3o2)C1 (configuration not stated) | 20µM
COc1ccc(Cl)cc1-c1ccc2c(c1)C(=O)N1CCN(C(=O)C3CCCCC3)C[C@@H]1C(=O)N2 | 10µM
COc1cccc(-c2ccnc(-c3nnc(C)n3Cc3ccccc3)c2)c1 | 35µM
O=C(NC1Cc2ccccc2C1)C1CC1 | 0
Cc1ccc2cccc(NC(=O)C(C)Oc3ccc(Cl)c(C)c3)c2n1 (configuration not stated) | 0
c1ccc(CN2CCc3c(sc4ncnc(N5CCOCC5)c34)C2)cc1 | 0
CNC(=O)NC(=O)Cn1c(=O)c2c(ncn2CCC(C)C)n(Cc2ccccc2)c1=O | 0
CN(C)S(=O)(=O)c1cccc(NC(=O)c2nn(Cc3ccccc3)c(=O)c3ccccc23)c1 | 0
Cc1cc(NC(=O)C(C)(C)C)cc(-c2nc3ncccc3o2)c1O | 0
COc1ccc(-c2nc3nccc(-c4ccco4)n3n2)c(OC)c1 | 22µM
CC(C)c1nnc(NC(=O)CCc2ncc(-c3ccccc3)o2)s1 | 0
Cc1cccc(-n2ccnc2SC2CCCCC2=O)c1C (configuration not stated) | 0
Cc1ncoc1C(=O)NCC1Cn2cccc2C(=O)N1Cc1ccccc1 (configuration not stated) | 0
CCCN(C)C(=O)c1cn2cc(-c3cccc(Cl)c3)n(CC=C(C)C)c(=O)c2n1 | 0
CCSc1ncc(CN2CCN(c3ccc4nccn4n3)CC2)cn1 | 28.2µM
C=C(Cl)COC(=O)c1ccc2[nH]c(C)c(C)c2c1 | 0
O=C1COc2ccc(-c3cn[nH]c3)nc2CN1Cc1ccc(C(F)(F)F)cc1 | 0
CC1(c2cccc3ccccc23)NC(=O)N(Cc2ncc(-c3ccccc3)o2)C1=O (configuration not stated) | 0
SMILES | KDM5B inhibitor
CCN(C(=O)c1ccco1)c1nc(-c2ccccc2)cs1 | 0
O=C(CSC1CCCCC1)c1ccc(O)cc1O | 0
COc1nccnc1NC1CCN(C(=O)c2ccc3nc[nH]c3c2)CC1 | 28.2µM
C#CCOc1ccc(/C=C(/C#N)c2ccc(F)cc2)cc1OC | 0
COc1ccccc1SC(C)C(=O)NC(C)(C)C (configuration not stated) | 0
CC(C)NC(=O)NC(=O)CN1CCCc2c(C(=O)NC(C)C)cccc21 | 0
Cc1ccnc2nc(C(=O)OCC(=O)Nc3ccccc3)nn12 | 0
O=C(O)c1cccc(C(=O)N2C[C@@H](C(=O)O)[C@H](c3ccc4c(c3)OCO4)C2)c1 | 0
Cc1cccc(C2(c3cccc(C)c3)CC2C(=O)N/N=C/C=C/c2ccccc2)c1 (configuration not stated) | 0
Cc1[nH]c2ccc(Cl)cc2c1CCN(Cc1cccs1)C(=S)NC(C)(C)C | 0
Cc1c(C(=O)C(=O)NCc2ccccc2Cl)c2ccccc2n1C | 0
CC(C)Oc1ccc(C(=O)N2CCN(Cc3nc(N)c4ccccc4n3)CC2)cc1 | 0
CN(C)C1(CNC(=O)Cc2n[nH]c(=O)c3ccccc23)CCCCC1 | 0
N#Cc1cccc(C(=O)NC2CCCCC2C(F)(F)F)c1 (configuration not stated) | 0
CNC(=O)N1CCC(Oc2ccccc2-c2nc(C3CC3)no2)C1 (configuration not stated) | 0
CC(C)NC(=O)N[C@H]1CCN2C(=O)c3cc(/C=C/c4ccccc4)ccc3NC(=O)[C@H]12 | 35µM
CCCOc1c(C(=O)OC)sc2ccc(NC(=O)c3ccccc3)cc12 | 0
O=C(c1ccccc1O)N1CCN(S(=O)(=O)c2ccc3ccccc3c2)CC1 | 0
CN(C)C(=O)c1cccc(NC(=O)/C=C/c2ccccc2)c1 | 0
CN(C(=O)c1ccc(F)cc1)C1CCCCC1 | 0
Cc1cc(-c2ccc(S(=O)(=O)N3CCN(c4ccccc4)CC3)s2)n[nH]1 | 0
CCn1c(SCc2ccc(F)cc2Cl)nnc1-c1cnccn1 | 0
CCN(C(=O)CC1COc2ccc(C(=O)N(C)C)cc2N1C)C1CCOCC1 (configuration not stated) | 0
Cc1ccc2c(Cl)cc(Cl)c(OCC(=O)NC(N)=O)c2n1 | 0
CC(C)NC(=O)c1nc(-c2ccccc2)c2ccccn12 | 0
SMILES | KDM5B inhibitor
Cc1ccccc1-c1nc2cnccn2c1NCCC(=O)NCc1ccco1 | 32µM
CN1Cc2ccc(Nc3ccccc3)nc2C(C)(C(=O)NCc2cccs2)C1 (configuration not stated) | 31.6µM
COC(=O)c1ccc(CNCc2ccco2)o1 | 0
O=C(Nc1ccccc1)N1CCC(Oc2ccccc2-c2nc(-c3ccccc3)no2)C1 (configuration not stated) | 32µM
CCOc1ccc(CN(C)Cc2cc(=O)oc3cc(C)ccc23)cc1 | 0
CC(C)c1nc2c(c(-c3ccc(Cl)cc3)n1)CCN(Cc1cccc3ccccc13)CC2 | 56.2µM
c1ccc(-c2csc3ncnc(NCc4ccccn4)c23)cc1 | 0
Cc1ccc(-c2nnc(C3CN(C(=O)c4n[nH]c5ccccc45)CC34CCOCC4)o2)cc1 (configuration not stated) | 0
O=C1CSc2ccc(C(=O)NCCc3cccnc3)cc2N1 | 0
O=C(CCc1ccc(-c2ccc(Cl)cc2)[nH]1)N[C@@H]1C[C@@H]2OCC[C@@H]21 | 32µM
Cc1nc(N2CCCCC2)ncc1C(=O)NC1CCOC2(CCOCC2)C1 (configuration not stated) | 0
O=C(CSc1nnc(-c2ccncc2)n1-c1ccc(Cl)cc1)Nc1ccc(F)cc1 | 0
CN(C)C(=O)c1ccccc1Br | 0
Cc1ccc(Nc2nc(C(N)=O)c(NC(=O)CC34CC5CC(CC(C5)C3)C4)s2)cc1 | 0
CC(C)c1noc(-c2cccn3c(CNC(=O)c4ccccc4)nnc23)n1 | 22µM
O=C(C1CCCCC1)N1CCC2(CC1)NCc1ccccc1NC2=O | 0
CC(NC(=O)Cn1nc(-c2ccc(F)cc2)oc1=O)c1ccc2c(c1)CCCC2 (configuration not stated) | 0
